Screens deposited in PubChem BioAssay by National Center for Advancing Translational Sciences (NCATS).
In the library only some 10% were active in any assay of this set; here they are far more common.
ALDH1A1 block: blocks purified human ALDH1A1 activity; P00352; Purified ALDH1A1, NADH fluorescence, propionaldehyde substrate; Potency, µM (series often up to 75.3 µM), actives largely listed as inhibitors; 220,000 compounds, 7.3% hits; AID 1030
Target sequence (P00352 whole entry, looked up): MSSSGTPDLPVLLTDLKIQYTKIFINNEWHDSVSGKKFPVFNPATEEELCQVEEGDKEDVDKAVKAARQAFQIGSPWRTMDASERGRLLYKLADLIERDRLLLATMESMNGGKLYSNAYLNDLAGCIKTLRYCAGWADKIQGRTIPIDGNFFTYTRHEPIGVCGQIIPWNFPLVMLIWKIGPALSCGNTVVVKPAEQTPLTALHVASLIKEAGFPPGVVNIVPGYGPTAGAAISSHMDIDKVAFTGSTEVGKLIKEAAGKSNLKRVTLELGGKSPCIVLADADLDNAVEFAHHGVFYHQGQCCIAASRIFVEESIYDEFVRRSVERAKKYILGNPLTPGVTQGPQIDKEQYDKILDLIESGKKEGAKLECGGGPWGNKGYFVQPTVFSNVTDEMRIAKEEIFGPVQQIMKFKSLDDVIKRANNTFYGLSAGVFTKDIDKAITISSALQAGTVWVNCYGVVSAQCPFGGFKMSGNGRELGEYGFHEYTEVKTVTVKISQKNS
KinaseGlo FLuc: blocks Kinase-Glo luciferase, a counter-screen artifact | Q27757 | Kinase-Glo luciferase, ATP luminescence, 8 min | Potency, µM (series often up to 38.3 µM), usual class: inhibitors | 200,000 compounds, 0.28% hits; active = well fitted inhibition curve with a large enough effect; inconclusive = small, poorly fitted or top-dose-only effect; note: nearly all actives have a fitted effect of over 60% in size
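Light output from Kinase-Glo luciferase with luciferin and 10 uM ATP in 50 mM imidazole pH 7.2, KCl, MgCl2, Tween 20, BSA; compound pin-delivered, 8-min ambient incubation, then luminescence read.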
PNC inhibitor: inhibitors of perinucleolar compartment assembly | 140,000 compounds, 3.1% hits | PC3M PTB-GFP, PNC prevalence imaging, 16 h; hits give low values | AID 2417 | activity change (PNC), negative = inhibition, % at 10 µM;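 active = readout at or below -70, meaning at least 70% loss of cells showing the perinucleolar compartment, a nuclear body marking cancer cells; inconclusive = readout between -30 and a set limit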
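Read-out is percentage of cells bearing a perinucleolar compartment, from automated 20x imaging of fixed, Hoechst-stained PC3M PTB-GFP cells. Cells were seeded 4 h, then exposed 16 h to compound (23 nl of library stock) in duplicate plates.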
Lamin A splicing: changes lamin A minigene splicing in HeLa cells; AID 1487; Potency, µM (series often up to 46.1 µM), most hits filed as inhibitors; HeLa LMNA splicing GFP/RFP minigene ratio, 48 h; 200,000 compounds, 0.01% hits; active = well fitted inhibition curve with a large enough effect in the signal ratio, with a control signal flat, not every such curve was filed as active; inconclusive = small, poorly fitted or top-dose-only effect, or effect the other way, or a change in a side signal; the % refers to the signal ratio
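Read-out is the ratio of GFP to DsRed2 object intensity, acquired by 488 nm laser-scanning cytometry on HeLa lamin A-EGFP minigene reporter cells. Compound incubation 48 hrs at 37 °C in Opti-MEM with 2% FBS; DMSO 0.5% final.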
HPGD inh: inhibitors of human 15-hydroxyprostaglandin dehydrogenase (HPGD). Potency, µM, hits mostly inhibitors. P15428. purified HPGD, NADH fluorescence kinetic, PGE2 substrate. AID 894. 150,000 compounds, 4.3% hits
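20 nM HPGD preincubated 15 min at room temperature with compound in 50 mM Tris-HCl pH 8, 0.01% Tween 20. Started with 1 mM NAD+ and 30 uM prostaglandin E2; NADH fluorescence (360/450 nm) read 5 times over 30-s intervals, last minus first.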
Large screens that a line does not name were inactive. Unless noted, calls come from the whole dose curve; as a rule, active = well fitted inhibition curve with a large enough effect (not every such curve was filed as active); inconclusive = small, poorly fitted or top-dose-only effect, or another doubt; inactive = no such curve, though single readings can be large or run the other way.

CCCC(c1nnnn1Cc1ccco1)N1CCN(C(=O)c2ccco2)CC1 (stereo not drawn)	ALDH1A1 block 13µM
O=C1[C@H]2[C@H](ON3CCCC[C@H]23)C(=O)N1c1cccc(C(F)(F)F)c1	none (no result: PNC inhibitor, Lamin A splicing, HPGD inh)
COc1cccc(C(=O)NCc2ccccc2OC)c1	HPGD inh inconclusive
CCOc1ccccc1NC(=O)CSc1nnc(-c2ccccn2)n1Cc1ccco1	ALDH1A1 block inconclusive, PNC inhibitor -82
O=C(c1cc2ccccc2cc1OCC(O)CN1CCCCC1)N1CCCCC1 (stereo not drawn)	ALDH1A1 block inconclusive, HPGD inh 11µM
COc1ccc(OC)c(NC=C2C(=O)OC(C)(C)OC2=O)c1	ALDH1A1 block 0.18µM
CCOC(=O)c1c(-c2cccs2)csc1NC(=O)CC(C)C	ALDH1A1 block inconclusive, HPGD inh inconclusive
Cc1ccc(S(=O)(=O)n2nc(C)cc2C)cc1	none
O=P(O)(CCc1ccccc1)CN1CCCCC1	PNC inhibitor -82
COc1cc(NC(=O)c2nnn(Cc3ccc(SC)cc3)c2N)cc(OC)c1	ALDH1A1 block 7.9µM, PNC inhibitor inconclusive
OCCSc1nc(-c2ccccc2)nc2c1CCC2	none
CCOC(=O)N1CCC(n2c(SCC(=O)NCc3ccccc3)nc3ccccc3c2=O)CC1	none
COc1ccc(Cl)cc1NC(=O)NCc1ccco1	none (no result: KinaseGlo FLuc, PNC inhibitor, Lamin A splicing, HPGD inh)
Cc1nn(C)c(C)c1S(=O)(=O)NC1CCCc2ccccc21 (stereo not drawn)	none
O=C(/C=C/c1cccc([N+](=O)[O-])c1)NCCSCc1ccccc1Cl	ALDH1A1 block 12.6µM, PNC inhibitor inconclusive, Lamin A splicing inconclusive
CC(=O)Nc1ccc(S(=O)(=O)NCCc2cn3ccsc3n2)cc1	none (no result: ALDH1A1 block, KinaseGlo FLuc, PNC inhibitor, HPGD inh)
Cc1ccc(S(=O)(=O)N/N=c2\oc3ccccc3cc2C(=O)Nc2cccc(C)c2)cc1	ALDH1A1 block 0.16µM
CCOC(=O)C1CCC(CN(Cc2cccc(Br)c2)S(=O)(=O)c2ccc(C)cc2)CC1 (stereo not drawn)	none (no result: ALDH1A1 block, KinaseGlo FLuc, PNC inhibitor, HPGD inh)
O=C(O)c1sc2cc(C(F)(F)F)cnc2c1-c1cccs1	ALDH1A1 block inconclusive (no result: PNC inhibitor, HPGD inh)
Cc1cc(C)nc(Sc2ccc(C=O)cc2[N+](=O)[O-])n1	ALDH1A1 block 7.1µM (no result: PNC inhibitor, HPGD inh)
COc1ccc(OC)c(-n2cnc3cc(C(=O)NCCCN4CCOCC4)ccc32)c1	HPGD inh 25µM
Cc1csc(/N=C/c2ccc([N+](=O)[O-])cc2)n1	ALDH1A1 block 11µM
Nc1nonc1C(=O)NCCNS(=O)(=O)c1ccc(Br)cc1	PNC inhibitor -90
COc1ccccc1CNC(=O)N/C=C/c1ccc(Cl)cc1	ALDH1A1 block 25µM (no result: PNC inhibitor, HPGD inh)
COc1ccc2c(c1)C(=O)[C@H](OC(=O)NS(=O)(=O)c1ccc(C)cc1)[C@@H](c1ccc(OC)c(Br)c1)O2	ALDH1A1 block inconclusive (no result: PNC inhibitor, Lamin A splicing)
CCOC(=O)CC(=O)CSc1[nH]c(=O)cc(C)c1C#N	HPGD inh 14.1µM
C/C(CCC(=O)OC[C@@H]1O[C@H](C#Cc2ccccc2)C=C[C@@H]1Oc1ccc(C)cc1)=N/OC[C@@H](O)[C@H]1O[C@H]2OC(C)(C)O[C@H]2[C@@H]1O	none (no result: KinaseGlo FLuc, PNC inhibitor, Lamin A splicing, HPGD inh)
CCN(CC)CCN(C(=O)c1ccco1)c1nc2ccc(Br)cc2s1	none (no result: ALDH1A1 block, KinaseGlo FLuc, PNC inhibitor, HPGD inh)
COc1ccc2[nH]c(C)c(C(=O)CN3CCc4cc(OC)c(OC)cc4C3)c2c1	ALDH1A1 block 10µM (no result: KinaseGlo FLuc, HPGD inh)
CCOC(=O)c1noc2ncnc(N3CCN(c4cccc(Cl)c4)CC3)c12	none (no result: ALDH1A1 block, KinaseGlo FLuc, PNC inhibitor, HPGD inh)
COc1cccc(CN(Cc2ccco2)c2cnc(S(C)(=O)=O)nc2C(=O)Nc2cccc(Cl)c2C)c1	none (no result: ALDH1A1 block, KinaseGlo FLuc, PNC inhibitor, HPGD inh)
O=C(NCc1cccnc1)c1cccnc1-c1nc2ccccc2s1	ALDH1A1 block 20µM
COCCn1c(=O)c(-c2ccc(Cl)cc2)nc2cnc(N3CCOCC3)nc21	ALDH1A1 block inconclusive (no result: KinaseGlo FLuc, PNC inhibitor, HPGD inh)
CCOc1ccccc1N1C(=O)CC(Sc2ncccc2C(=O)O)C1=O (stereo not drawn)	PNC inhibitor inconclusive
COCCNC(=O)c1ccccc1NC(=O)c1ccccc1N(C)S(C)(=O)=O	PNC inhibitor -110.7
COc1ccc(Cc2nnc(N)s2)cc1	ALDH1A1 block inconclusive, Lamin A splicing inconclusive, HPGD inh 28µM
COC(=O)C(Cc1ccccc1)NC(=O)C(CC(C)C)NC(=O)OC(C)(C)C (stereo not drawn)	PNC inhibitor -112
CC(=O)Nc1cc(C(=O)NCc2ccco2)ccc1Sc1ccc(F)cc1	Lamin A splicing inconclusive
CCN(CC)CCCn1c(-c2ccccc2)nc2c(NCCOC)nc(C)nc21	ALDH1A1 block inconclusive, HPGD inh inconclusive (no result: PNC inhibitor, Lamin A splicing)
